DRD3 antagonist – blocks the human D3 dopamine receptor. D3R cells, DiscoveRx beta-arrestin luminescence, antagonist mode; active compounds read low. max response, negative = inhibition, %. hit rate 2.5% among 360,000; in the data active means max response below about -50%; inconclusive means no clear call, values can overlap the other calls; further: on the % scale 0 is the no-effect control and ±100 the full control effect
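Cells expressing the human receptor were seeded at 1500 cells/well, incubated overnight at 37 degrees C in 5% CO2, then exposed to library compounds with dopamine controls for 90 minutes at 37 degrees C before luminescent detection.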
D3 ag – activates the human D3 dopamine receptor; AID 652048; max activation, %; P35462; hit rate 0.58% among 410,000; D3R DiscoveRx beta-arrestin cells, luminescence, 90 min; in the data active means max activation above about 30%; further: 0% is about no effect
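Agonist-mode cell screen: cells plated at 1500/well and incubated overnight at 37 °C, then exposed to library compounds for 90 min at 37 °C. Detection reagent was added for 30–60 min at room temperature, and luminescence was read.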
D1 ag – human D1 receptor agonism; P21728; HEK293 T-REx D1 cells, calcium flux, agonist mode; activation, % at 2 µM; hit rate 1% among 360,000; in the data active means activation above about 30%; further: 0% is about no effect
Target sequence (P21728 whole entry, looked up): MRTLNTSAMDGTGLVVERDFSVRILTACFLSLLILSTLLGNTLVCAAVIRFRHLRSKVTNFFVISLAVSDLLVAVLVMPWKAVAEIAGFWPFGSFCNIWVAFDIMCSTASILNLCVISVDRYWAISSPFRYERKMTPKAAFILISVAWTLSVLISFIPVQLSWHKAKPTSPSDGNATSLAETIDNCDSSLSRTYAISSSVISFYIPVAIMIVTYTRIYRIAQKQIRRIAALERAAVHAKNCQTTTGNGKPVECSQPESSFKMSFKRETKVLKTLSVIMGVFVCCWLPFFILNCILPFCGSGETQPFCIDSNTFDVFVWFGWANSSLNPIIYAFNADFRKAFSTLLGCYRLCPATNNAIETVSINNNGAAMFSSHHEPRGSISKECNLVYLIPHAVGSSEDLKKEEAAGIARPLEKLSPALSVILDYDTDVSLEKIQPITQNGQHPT
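Tetracycline-induced HEK293 TREx D1 cells, force-coupled to calcium signalling, were dye-loaded with a no-wash calcium kit. Compound was pin-added after a 10 s baseline. Fluorescence was read kinetically at 1 cycle/s for 180 s, with calcium rises flagged as agonism.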
D1 PAM – human D1 dopamine receptor positive modulation | P21728 | HEK293 TREx D1 cells, calcium flux, dopamine EC20 potentiation | potentiation, % at 10 µM | hit rate 0.036% among 360,000 | AID 504651; in the data active means potentiation above about 30%; further: 0% is about no effect
D1 antagonist – blocks dopamine activation of the human D1 receptor. HEK293 TREx D1 cells, calcium flux, dopamine EC80; active compounds read low. hit rate 3.2% among 360,000. activity change, negative = inhibition, % at 10 µM. P21728; in the data active means activity change below about -30%; further: on the % scale 0 is the no-effect control and ±100 the full control effect
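Allosteric or orthosteric antagonism assessed as attenuation of the calcium response to EC80 dopamine, added 180 s after compound, in induced HEK293 Trex D1 cells loaded with no-wash calcium dye.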
* hit, by the source's call; ? = inconclusive; . = not tested or not shown; ! = not active in a repeat. The list is not random: actives were taken first. Their share in the collection is about 6.1%.

SMILES	DRD3 antagonist	D3 ag	D1 ag	D1 PAM	D1 antagonist
O=C(CN1CCCC1)Nc1ccccc1Cl	?	0	2	-7	-5
CC1CCN(C(=O)C2CCN(S(=O)(=O)c3ccc(-n4cnnn4)cc3)CC2)CC1	8	3	0	5	-14
Cc1cc(C)c(NC(=O)OCCN2CCOCC2)c(C)c1	-60*	-7	1	-2	2
O=C(CSc1ccc(-c2cccnc2)nn1)Nc1ccc(F)cc1	-63*	-4	7	-1	11
Cc1nn2c(=O)cc(COC(=O)c3ccc(NC(=O)C4CCCCC4)cc3)nc2s1	.	9	0	-1	-15
COc1ccc(OCC(=O)Nc2c3c(nn2-c2ccc(OC)cc2)CS(=O)(=O)C3)cc1	4	-18	1	3	1
CCOC(=O)Cn1ccc(-c2ccccc2)c(C#N)c1=O	3	-2	-1	-4	.
CC(=O)N1CCCN(Cc2nc(C3(c4ccc(C)cc4)CCCC3)no2)CC1	12	8	-1	-1	0
CCC(C)C(NC(=O)c1ccccc1NC(=O)c1ccco1)C(=O)NNC(=O)c1ccc(OC)cc1 (centres undefined)	-3	-3	-1	-7	-63*
O=C(COc1ccccc1)NC(=S)Nc1cccc2cc(O)ccc12	-13	0	35*	-2	19
C=CCn1c(N2CCN(c3ccc(OC)cc3)CC2)nc2c1c(=O)n(C)c(=O)n2C	6	8	15	-6	-38*
Cc1c(CC(=O)N2CCC(C(N)=O)CC2)c(=O)oc2cc3c(cc12)CCC1(CCCCC1)O3	74	45*	2	-2	-6
CCCc1c(NC(=O)Nc2ccc(F)cc2)cnn1-c1ccccc1	0	-17	14	-4	-46*
COc1ccc(CN2C3CCCC2CC(NC(=O)Nc2ccccc2C)C3)cc1 (centres undefined)	-92*	-9	5	-2	-12
CC(=O)c1ccc(-c2cccc(-c3cc(=O)oc4ccc(C(C)(C)C)cc34)c2)cc1	37	39*	.	.	.
CNc1ncnc2c1ncn2[C@H]1CN(CCOC)C[C@@H](CO)O1	-56*	5	.	.	.
CC(C)(C)c1cc(NC(=O)CSc2nnc(NCc3ccccc3)s2)n(-c2ccccc2)n1	8	7	-2	1	11
COc1ccc(CCNC(=O)c2ccc3c(c2)N(Cc2ccc(Cl)cc2)C(=O)c2ccccc2S3)cc1OC	.	0	4	-3	-13
O=C(CN1CCCC1)N/N=C/c1c(O)ccc2ccccc12	17	5	10	-1	6
CCOC(=O)C1=CCN(S(=O)(=O)c2ccc(C)cc2)C1c1ccccc1 (centres undefined)	-10	-1	.	.	.
O=C(/C=C/c1ccco1)Nc1sc2c(c1C(=O)O)CCC2	-26	-14	2	-4	7
O=C(Nc1ccncc1)Nc1ccc(Br)cc1Cl	12	4	4	-7	-34*
O=c1oc2ccccc2n1CCCOc1ccccc1Cl	.	-11	6	-3	-2
COc1ccc(C2=NN(C(N)=S)C(c3ccccc3)C2)cc1 (centres undefined)	-3	-1	5	1	-30*
O=C(CN1C(=O)C2CCCCN2c2ccc(C(=O)N3CCCC3)cc21)NCc1cccc(F)c1 (centres undefined)	.	8	-2	4	7
SMILES	DRD3 antagonist	D3 ag	D1 ag	D1 PAM	D1 antagonist
CC1CN(C(=O)COC(=O)c2ccc(C#N)cc2)CC(C)O1 (centres undefined)	4	3	0	-2	-1
CCCn1c(=O)c2sccc2n2c(CCCC(=O)Nc3ccc(Oc4ccccc4)cc3)nnc12	.	4	4	-6	-11
NC(=O)C1CCN(CC(=O)Nc2ccc3c(c2)OCCO3)CC1	-28	4	.	.	.
Cc1ccc(C)c(NC(=O)Cn2c(=O)n(Cc3ccc4c(c3)OCO4)c(=O)c3ccc(C(=O)NC4CCCCC4)cc32)c1	.	1	-1	1	6
CC(=O)c1ccc2c(c1)CC1(C2)Cc2cc3c(cc2C1)C(=O)CC3 (centres undefined)	-5	-4	.	.	.
CCOc1cccc(CNCc2ccncc2)c1	8	-2	9	3	14
Cc1ccc2sc(N(Cc3cccnc3)C(=O)CCOc3ccccc3)nc2c1C	.	3	2	-1	.
Cc1ccc(Sc2c([N+](=O)[O-])c(=O)n(C)c3ccccc23)cc1	-72*	-27	-1	-8	12
N#Cc1c(N(CC(=O)O)CC(=O)O)sc(C(=O)O)c1CC(=O)O	.	-2	.	.	.
CCOc1ccc(S(=O)(=O)NCCc2c(C)[nH]c3c(Cl)cccc23)cc1C	.	-10	0	-5	4
Cc1c(CC(Cl)(Cl)Cl)c2c(n1O)CC(C)(C)CC2=O	34	2	26	-3	-46*
CCOc1ccccc1NC(=O)COC(=O)CNS(=O)(=O)c1ccc(C)cc1	-4	0	-1	-2	-16
CC12CCC(C(=O)N(c3nccs3)C1=O)C2(C)C (centres undefined)	5	12	.	.	.
Cc1cc(C(=O)NCc2cccc(Br)c2)c2c(C)nn(-c3ccccc3)c2n1	.	-7	6	2	-4
CCC(C)N=Cc1c(NCc2ccco2)nc2c(C)cccn2c1=O (centres undefined)	15	-5	-1	4	0
CCN(CC)CCNC(=S)Nc1ccc(Cl)cc1	-51*	-11	12	-3	-1
Cc1cc(OCCN2CCCCCC2)ccc1[N+](=O)[O-]	-68*	-15	1	3	-9
CCN1CCN(c2cc(C)c3cc(NC(=O)c4cccnc4Cl)ccc3n2)CC1	-13	-3	0	1	-11
O=C(Cc1c(F)c(F)c(F)c(F)c1F)Nc1nc(-c2ccccc2)cs1	2	28	36*	-12	-2
O=S(=O)(c1ccccc1)c1nc(-c2cccc(Cl)c2)oc1N1CCOCC1	15	0	3	-7	2
CCN1/C(=C(\O)c2ccccc2)C(=O)c2ccccc2S1(=O)=O	-56*	-5	1	-2	13
N/C(=N\OC(=O)c1cccnc1)c1ccc(Cl)cc1Cl	-5	-1	2	1	-33*
O=c1oc(-c2ccco2)nc2c1cnn2-c1ccccc1	-24	6	-1	4	-19
